For experiment [1], the target named is Nuclear respiratory factor 1 (Homo sapiens) (UniProt Q16656). The experiment in a line: ATG_NRF1_CIS: Attagene CIS-FACTORIAL HepG2 Assay for human Nuclear Respiratory Factor 1 (NRF1) Orphan Gene (AID 2282987). To be noted: HepG2 NRF1 cis-element reporter, Attagene multiplex; actives raise or lower the signal. The essentials:
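Using DMSO as baseline, gain- or loss-of-signal was fitted for reporter mRNA levels in HepG2 cells transiently transfected with cis-regulated reporter units. Samples were taken 24 h after dosing and read by RT-PCR with capillary electrophoresis.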

A short description of experiment [2]: ATG_NFI_CIS: Attagene CIS-FACTORIAL HepG2 Assay for human Nuclear Factor I (NFI) (AID 2282989). To be noted: HepG2 cis-regulatory reporter, NFI response element transcription; actives raise or lower the signal. The essentials: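 Reporter transcription driven by endogenous transcription factors in HepG2 cells; 24 h treatment. Quantitation by labelled RT-PCR fragments on capillary electrophoresis, gain- or loss-of-signal relative to DMSO.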

The target of experiment [3] is Myc proto-oncogene protein (Homo sapiens) (UniProt P01106). The experiment in a line: ATG_Myc_CIS: Attagene CIS-FACTORIAL HepG2 Assay for human Myelocytomatosis (Myc) Proto-Oncogene Transcription Factor (AID 2282990). To be noted: HepG2, Attagene cis-reporter transcription factor activity; actives raise or lower the signal. Put shortly:
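After 24 h chemical treatment of HepG2 cells carrying multiplexed cis-regulated reporter constructs, reporter transcripts quantified by RT-PCR and capillary electrophoresis of fluorescent fragments. Gain or loss fitted against DMSO baseline.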

The nature of experiment [4]: ATG_NRF2_ARE_CIS: Attagene CIS-FACTORIAL HepG2 Assay for human Nuclear Factor Erythroid 2 Related Factor 2 (NFR2) response to Antioxidant Response Elements (ARE) (AID 2282992).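 On AC50: reporter mRNA level measured by RT-PCR and capillary electrophoresis fluorescence.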 To be noted: HepG2 Attagene ARE/NRF2 reporter, transcription factor activity; actives raise or lower the signal. Put shortly: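 HepG2 cells transiently transfected with multiplexed cis-regulated reporter transcription units measure endogenous transcription factor activity. Reporter mRNA at 24 h is quantified by RT-PCR, fluorescent labelling and capillary electrophoresis, with bidirectional fitting relative to DMSO.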

A short description of experiment [5]: ATG_Oct_MLP_CIS: Attagene CIS-FACTORIAL HepG2 Assay for human Octamer-Binding Transcription Factor (Oct) (AID 2282993). To be noted: HepG2 Attagene cis-factorial Oct reporter, mRNA; actives raise or lower the signal. The essentials: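 Transfected HepG2 cells, 24 h treatment. Reporter mRNA quantified by RT-PCR–capillary electrophoresis; bidirectional fitting against DMSO.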

The target in experiment [6] is Cellular tumor antigen p53 (Homo sapiens) (UniProt P04637). Briefly: ATG_p53_CIS: Attagene CIS-FACTORIAL HepG2 Assay for human p53 Transcription Factor (AID 2282994). To be noted: HepG2 p53 cis-element reporter, Attagene mRNA; actives raise or lower the signal. The essentials:
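HepG2 cells transiently transfected with multiplexed cis-regulated reporter transcription units read endogenous TF activity. After 24 h compound exposure, reporter mRNA was quantified by RT-PCR, fluorescent labelling, HpaI digestion and capillary electrophoresis; bidirectional fits versus DMSO baseline.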

A short description of experiment [7]: BSK_3C_uPAR: BioMAP Diversity Plus: 3C Assay for Urokinase-type plasminogen activator receptor (uPAR) Biomarker Activity (AID 2282998). To be noted: BioMAP 3C HUVEC, uPAR biomarker ELISA; actives raise or lower the signal. The essentials:
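Readout: ELISA for surface uPAR. System: human umbilical vein endothelial primary cells, 24 h after chemical exposure. Analysis: bidirectional fit, DMSO baseline.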
In general terms: An ELISA detects its analyte on a solid surface through an enzyme-linked reagent.

A short description of experiment [8]: BSK_3C_VCAM1: BioMAP Diversity Plus: 3C Assay for Vascular cell adhesion molecule 1 (VCAM1) Biomarker Activity (AID 2282999). To be noted: BioMAP 3C HUVEC, VCAM1 ELISA, cytokine-stimulated; actives raise or lower the signal. The essentials:
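Endothelial cells from human umbilical vein are treated with test chemical. At 24 h, VCAM-1 is measured by ELISA, and responses in either direction are fitted relative to DMSO.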

Experiment [9] can be described thus: BSK_3C_TissueFactor: BioMAP Diversity Plus: 3C Assay for Tissue Factor Biomarker Activity (AID 2282997). To be noted: BioMAP 3C HUVEC, tissue factor biomarker readout; actives raise or lower the signal. Put shortly:
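Human vascular primary cells (umbilical vein endothelium) received test chemical; Tissue Factor was determined by ELISA at 24 h, and both gain and loss of signal versus DMSO were fitted.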

Experiment [10] is described as follows: ATG_NF_kB_CIS: Attagene CIS-FACTORIAL HepG2 Assay for human Nuclear Factor Kappa B (NF-kB) (AID 2282991). To be noted: HepG2 Attagene cis-factorial NF-kB reporter mRNA; actives raise or lower the signal. Put shortly:
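Endpoint from a 52-component multiplexed HepG2 reporter panel: cis-regulated transcription units transiently transfected, 24 h dosing, reporter mRNA quantified by RT-PCR and capillary electrophoresis, scored as increase or decrease against DMSO.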

Active and inactive are the calls of the source. How the source made its calls: active means hit-call score of the fitted dose curve at least 0.9, where 1 is the maximum; inactive means score below 0.9.

Sequence of Myc proto-oncogene protein (Homo sapiens) (P01106 whole entry, looked up, the tested form may be a part): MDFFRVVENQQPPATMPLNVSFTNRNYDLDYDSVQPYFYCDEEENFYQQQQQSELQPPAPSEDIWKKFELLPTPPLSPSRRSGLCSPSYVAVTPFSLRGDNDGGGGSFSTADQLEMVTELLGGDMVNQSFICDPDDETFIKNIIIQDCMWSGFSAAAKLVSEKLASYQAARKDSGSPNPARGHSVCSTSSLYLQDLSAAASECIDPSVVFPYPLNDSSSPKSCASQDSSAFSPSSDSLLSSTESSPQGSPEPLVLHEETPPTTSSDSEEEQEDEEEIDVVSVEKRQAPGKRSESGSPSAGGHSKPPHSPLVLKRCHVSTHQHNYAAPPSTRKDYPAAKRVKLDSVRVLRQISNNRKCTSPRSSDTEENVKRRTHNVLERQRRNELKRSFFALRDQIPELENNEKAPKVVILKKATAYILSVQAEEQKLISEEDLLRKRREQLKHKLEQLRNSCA
Sequence of Nuclear respiratory factor 1 (Homo sapiens) (Q16656 whole entry, looked up): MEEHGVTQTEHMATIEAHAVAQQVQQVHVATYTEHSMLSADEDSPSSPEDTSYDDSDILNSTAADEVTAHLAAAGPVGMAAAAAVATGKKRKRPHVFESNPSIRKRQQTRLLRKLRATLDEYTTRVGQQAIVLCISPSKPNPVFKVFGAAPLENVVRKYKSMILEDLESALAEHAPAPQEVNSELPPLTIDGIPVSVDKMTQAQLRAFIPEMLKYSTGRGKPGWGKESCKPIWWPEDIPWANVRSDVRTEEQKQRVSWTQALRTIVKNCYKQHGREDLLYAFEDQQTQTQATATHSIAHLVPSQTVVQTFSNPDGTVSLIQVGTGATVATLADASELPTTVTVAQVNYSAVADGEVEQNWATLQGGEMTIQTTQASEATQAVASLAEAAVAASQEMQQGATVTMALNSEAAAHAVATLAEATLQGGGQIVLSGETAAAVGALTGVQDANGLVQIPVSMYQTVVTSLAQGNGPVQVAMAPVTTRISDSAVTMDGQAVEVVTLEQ
Sequence of Cellular tumor antigen p53 (Homo sapiens) (P04637 whole entry, looked up): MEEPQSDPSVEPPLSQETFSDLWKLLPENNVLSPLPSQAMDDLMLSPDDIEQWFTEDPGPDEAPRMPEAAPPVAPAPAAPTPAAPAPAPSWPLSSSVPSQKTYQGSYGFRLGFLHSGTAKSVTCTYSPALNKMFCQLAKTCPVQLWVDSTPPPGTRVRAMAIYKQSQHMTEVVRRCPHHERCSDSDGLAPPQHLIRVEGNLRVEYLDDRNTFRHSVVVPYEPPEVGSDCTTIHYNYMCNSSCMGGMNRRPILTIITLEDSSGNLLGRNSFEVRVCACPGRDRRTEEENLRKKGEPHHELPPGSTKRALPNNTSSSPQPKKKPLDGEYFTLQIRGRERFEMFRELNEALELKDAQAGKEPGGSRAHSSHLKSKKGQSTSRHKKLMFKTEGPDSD

As usually defined, the AC50 is the concentration at which the activity in the assay is half-maximal. Turning to `C=CCCCCCCCCC(=O)OCC`, the molecule was classed as inactive in [1], in experiment [2], in experiment [3], in [5] and in experiment [6]. In addition, the AC50 in experiment [4] was 61.7 µM (active).

As for `CCCCN(CCCC)CCCCCCN(CCCC)CCCC`, the molecule was called inactive in experiment [1], in experiment [2], in experiment [3], in experiment [4], in experiment [5] and in experiment [6].

With `CC1COC(=O)O1` (stereo not drawn), the outcome in experiment [1], in experiment [2], in [3], in experiment [4], in experiment [5] and in [6] was inactive.

Turning to `O=C(O)c1ccco1`, the call in experiment [1], in experiment [2], in experiment [3], in [4], in experiment [5] and in experiment [6] was inactive.

Turning to `C=CC(C)(CCC=C(C)C)OC(=O)CC` (stereo not drawn), the call in [1], in experiment [2], in experiment [3], in experiment [5] and in experiment [6] was inactive. Also, the AC50 in [4] was 68.1 µM (active).

With `Cc1cccc(C)c1`, the molecule was classed as inactive in experiment [1], in [2], in experiment [3], in [4] and in experiment [5].

In the case of `CC(CO)(CO)[N+](=O)[O-]`, the molecule was called inactive in experiment [1], in [2], in experiment [3], in experiment [4] and in [5].

`CN(C)C`: the molecule was called inactive in experiment [1], in [2], in [3], in [4], in [5] and in experiment [6].

Consider `CC(=O)C1C(=O)C=C(C)OC1=O` (stereo not drawn), for which the molecule was classed as inactive in experiment [1], in [2], in experiment [3], in [4], in experiment [5] and in [6].

Regarding `CCCOC(=O)CC`, the molecule was classed as inactive in [1], in [2], in [3], in experiment [4] and in [5].

Regarding `Nc1ccc(O)c(N)c1`, the call in experiment [1], in experiment [2], in experiment [3], in experiment [5] and in [6] was inactive. Further, in experiment [4], the AC50 is 43.9 µM (active).

Take `O=C1OC2(c3ccc(O)cc3Oc3cc(O)ccc32)c2ccccc21`: the molecule was called inactive in [1], in experiment [2], in experiment [3], in experiment [4], in experiment [5] and in [7]. In addition, in experiment [8], the outcome was inactive.

Regarding `C=C(C)C(=O)OCCN(C)C`, the call in [1], in [2], in [3], in experiment [4], in [5] and in [6] was inactive.

Take `CCC(=O)OC(C)(C)C1CC=C(C)CC1` (stereo not drawn): the result in experiment [1], in [2], in experiment [3], in [5] and in experiment [6] was inactive.

Take `CCCCOCCOC(=O)c1ccccc1C(=O)OCCOCCCC`: the molecule was called inactive in experiment [1], in [2], in experiment [3] and in experiment [6]. For the same molecule, the AC50 in experiment [4] is 37.7 µM (active).

Consider `CN1CCc2cccc3c2[C@H]1Cc1ccc(O)c(O)c1-3`, for which, in experiment [1], the AC50 was 3.59 µM (active). For the same molecule, the call in [2], in [3], in [5] and in [6] was inactive.

Turning to `C/C=C(\C)C(=O)OC/C=C(\C)CCC=C(C)C`, the molecule was called inactive in experiment [1], in experiment [2], in experiment [3] and in experiment [6]. Moreover, the AC50 in experiment [4] is 100 µM (active).

With `CCCCCCCOC(C)=O`, the call in experiment [1], in experiment [2], in experiment [3], in experiment [4], in experiment [5] and in experiment [6] was inactive.

Take `N#CCCNCCC#N`: the molecule was called inactive in experiment [1], in [2], in experiment [3] and in experiment [5].

In the case of `CCCO[Si](OCCC)(OCCC)OCCC`, the molecule was called inactive in [1], in experiment [2], in [3], in [4], in experiment [5] and in experiment [6]. For the same molecule, the outcome in [9], in experiment [7] and in experiment [8] was inactive.

Turning to `OCCCO`, the molecule was classed as inactive in [1], in [3], in [10], in [4], in experiment [5] and in experiment [6].

`C1=COCCC1`: the molecule was called inactive in experiment [1], in [3], in experiment [10], in [4], in [5] and in experiment [6].

Consider `CC(CO)c1ccccc1` (stereo not drawn), for which the result in experiment [1], in [3], in [10], in [4], in [5] and in [6] was inactive.

The values are drawn from PubChem BioAssay (EPA / NIEHS).
